From ChEMBL document CHEMBL4513216, “Probing the Open Global Health Chemical Diversity Library for Multistage-Active Starting Points for Next-Generation Antimalarials” (ACS Infect Dis, 2020) come the findings set out here.

In all, about 69,000 compounds went through this assay and about 8,600 (12%) showed an effect of 50% or more. This is one part of a sample in which strong results are shown more often than they occur.

The experiment relates to Plasmodium berghei. Nature of the experiment: Screen against P. berghei liver stage (PbLuc), transformed with Luciferase, at 10uM. Type of experiment: functional, HepG2. As to conditions: tested at 10 uM.
In the case of `O=C(c1n[nH]cc1Cl)N1CCOCC1`, the INHIBITION was 39.1%.

Regarding `CCc1nccn1C1CCCN(C(=O)c2cncn2-c2ccccc2)C1` (stereo not drawn), the INHIBITION was 32.45%. The same measure for `Cc1cn2nc(N3CCn4c(nnc4C(C)C)C3)sc2n1`: 7.81%; for `CC(C)c1nc(CN(C)C2CCCN(c3cccnn3)C2)no1` (stereo not drawn): 18.2%.

For `CCCc1cc(NC2CCc3nc(C)nn3C2)n2ncnc2n1` (stereo not drawn), the INHIBITION is -2.23%. The same measure for `O=C(NCc1nnc2n1CCCCC2)N(Cc1ccncc1)C1CC1`: 26.5%; for `O=C(c1ccco1)N(CC(F)(F)F)C1CCOCC1`: 61.3%. In the case of `Cc1nn(C)c(N2CCOCC2)c1CNCc1cccnc1`, the INHIBITION is reported as 32.2%. In the case of `CCc1ccc(CNC(=O)c2ccc(N3CCOC3=O)cc2)s1`, the INHIBITION was 78.2%. With `CC(C)(C)NC(=O)C1(Cc2ccccc2-c2ccncc2)CCOCC1`, the INHIBITION came out at 17.1%. The same measure for `CC(=O)Nc1ccc(SCC(O)COCc2ccccc2)cc1` (stereo not drawn): 16.6%; for `O=C1CCC(CCC(=O)N2CCCC2c2nccs2)=NN1` (stereo not drawn): 27.6%. `O=c1oc(-c2cccs2)nn1CC(O)c1ccc2c(c1)CCC2` (stereo not drawn): the INHIBITION is 59.4%. As for `CC1CCN(C(=O)c2cnn3c(-c4ccco4)ccnc23)CC1`, the INHIBITION was found to be -82.6%.

`NC(=O)NC(=O)CCN(Cc1ccccc1)CC1CCOCC1`: the INHIBITION was determined as 6.23%. In the case of `O=C(CCO)N1CC2(CCN(c3ccccc3)C2)C1` it was 61.9%. For `CN1CCCC(c2cccc(CCC(N)=O)n2)C1` (stereo not drawn), the INHIBITION was -4.51%. In the case of `Cc1nc(C)c(CC(=O)N2CCC(c3ccn4nccc4n3)CC2)s1` it was 4.13%; in that of `CC(C)NC(=O)C(NC(=O)N1CCN(c2ccc(Cl)cc2)CC1)C(C)C` (stereo not drawn), -9.39%.

For the molecule `CNC(=O)c1ccc(C2CN(C(=O)c3coc(C)n3)CCO2)nc1` (stereo not drawn), the INHIBITION is on record as -24.1%. For the molecule `CC(C)Nc1ncnc2c1CCN(Cc1ccoc1)CC2`, the INHIBITION was found to be -22.1%. For the molecule `Cn1c2c(ccc1=O)CCN(Cc1ccoc1)CC2`, the INHIBITION is -93%.

On to `CC(=O)c1c(F)cccc1N1CCC(NS(=O)(=O)c2ccccc2)CC1`, for which the INHIBITION is on record as 78%.

Regarding `CCN1CC(CN(C)Cc2nc(-c3cccc(Cl)c3)oc2C)CC1=O` (stereo not drawn), the INHIBITION was 29.8%. With `CCc1cc(C)nc(N2CCN(C(C)c3nc(C)no3)CC2)n1` (stereo not drawn), the INHIBITION was 53.4%.

On to `Cc1nc2c(c(NC(C)c3nnn[nH]3)n1)Cc1ccccc1OC2` (stereo not drawn), for which the INHIBITION is -45.5%. With `Cc1nn(C)c(C)c1S(=O)(=O)N1CC[C@H]2O[C@@H](C)C[C@H]2C1`, the INHIBITION is on record as 17.4%.

In the case of `NC(=O)CN(Cc1ncc(-c2ccc(Cl)cc2)o1)C1CCCC1`, the INHIBITION was -46.6%. The same measure for `Cc1cc(C)c(CNC(=O)N2CCCC2c2cc(C)on2)c(=O)[nH]1` (stereo not drawn): 81.3%; for `COc1cc(CNCC(O)c2ccc(F)c(F)c2)cc2c1OCO2` (stereo not drawn): 24%.

Regarding `Cc1sc2nc(CCN)nc(N(CCN(C)C)CC3CCCO3)c2c1C` (stereo not drawn), the INHIBITION is recorded as 51.3%. In the case of `CCn1cnnc1C1CCN(C(=O)c2ccoc2C)CC1` it was -5.07%. In the case of `CC(NCc1cc(O)c2cccc(F)c2n1)c1ccccc1O` (stereo not drawn) it was 25%. Turning to `Cc1nc(C(=O)N2CCCN(Cc3cnn(C)c3)CC2)ccc1C#N`, the INHIBITION was determined as 15.1%. In the case of `CC(C)c1noc(C[S+]([O-])CC(=O)Nc2ccc(F)c(F)c2)n1` (stereo not drawn) it was 51.3%; in that of `O=C1NC2(Cc3ccccc31)CN(CC1CCNC1)C2` (stereo not drawn), 46.6%. The same measure for `O=C(CCc1nc2ccccc2[nH]1)N1CCCC(n2cccn2)C1` (stereo not drawn): 40.75%. Turning to `CN(C)C(=O)CN1CCc2ncnc(NC3CCC3)c2CC1`, the INHIBITION came to 72.9%. As for `CC(C)CCn1[nH]c(CNc2ccc(Cl)cc2)nc1=O`, the INHIBITION came to 40%. In the case of `CC(=O)N1C[C@H]2CC[C@@H](C1)N(S(=O)(=O)c1cc(F)ccc1C)C2` it was -18.1%; in that of `CN(CC(=O)N1CCc2[nH]c3ccccc3c2C1)CC1OCCO1`, 22.9%; in that of `Cc1cc(Nc2ncccn2)nc(C2CCCN(CCO)C2)n1` (stereo not drawn), -3.94%. For the molecule `O=C(NCc1ncc[nH]1)c1c(F)cccc1I`, the INHIBITION is recorded as 25.5%. The same measure for `Cc1ccc(OCCN(C)Cc2nc3c(cnn3C)c(=O)[nH]2)cc1`: 23.7%; for `CCn1ccnc1CN1CCCN(C(=O)c2cc[nH]n2)CC1`: -18.45%. In the case of `c1ccc2oc(CN3CCCC3Cn3cncn3)nc2c1` (stereo not drawn) it was -4.94%. As for `Cn1cccc1C(=O)N1CCCCC12CC(=O)N(c1cccnc1)C2` (stereo not drawn), the INHIBITION is -80.2%. Regarding `Cc1noc(C)c1CCC(=O)N1CCCC(n2cccn2)C1` (stereo not drawn), the INHIBITION was found to be 37.4%. As to `Nc1cc(-c2c[nH]nc2C2CCN(C(=O)C3CCCC3)C2)ccn1` (stereo not drawn), the INHIBITION was found to be 31.75%. Take `Cc1cnn(C2CN(Cc3nc(-c4ccccc4C)no3)C2)c1`: the INHIBITION was 89.5%. With `CC(C)OCCCN(Cc1ccncc1)Cc1cc(F)ccc1F`, the INHIBITION was -16.5%. In the case of `CC(C)(CO)CNC(=O)c1cc(-c2cc[nH]n2)n2ccccc12`, the INHIBITION is 41.2%.

For `Cc1noc(C)c1CN(Cc1ccccc1)C(C)C`, the INHIBITION is 60.2%.
